From PubChem BioAssay AID1159580 (chemical genetic matrix, 2015)
Where “and” joins values, the source holds several entries; their conditions need not be identical. Equal entries are not always repeated. Hit rate of the full screen: of about 5,500 compounds, about 2,000 (36%) were called active. Another 18% or so got no clear call; they are omitted. Cut-off read from the data, not from the text of the source: active = normalized growth mostly below about 0.91 (no sharp cut-off); inconclusive = no clear call, values can overlap the other calls; inactive = mostly above about 0.92. Some of the results follow.

Assay: chemical genetic growth profiling, strain panel (AID 1159580);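 note: tested at 20 µM; growth read once vehicle control cultures reached saturation at 30 °C; 1 = growth at the plate median or of vehicle wells; lower values mean less growth of the strain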
Details: S. cerevisiae deletion strains, growth OD

Measured: normalized growth

O=C(O)CCCCCCCC(=O)O
inactive: locus YAL013W, strain DEP1, active compounds read low 0.991 | locus YAL021C, strain ccr4, active compounds read low 1.02 | locus YAL026C, strain drs2, active compounds read low 1.04 | locus YAL030W, strain snc1, active compounds read low 1.02 | locus YAL040C, strain CLN3, active compounds read low 1.01 | locus YBL061C, strain skt5, active compounds read low 1.01 | locus YBR009C, strain hhf1, active compounds read low 1.01 | locus YBR021W, strain FUR4, active compounds read low 0.999 | locus YBR023C, strain chs3, active compounds read low 1.01 | locus YBR171W, strain sec66, active compounds read low 1.03 | locus YBR229C, strain ROT2, active compounds read low 0.956 | locus YBR231C, strain swc5, active compounds read low 1.01 | locus YBR279W, strain paf1, active compounds read low 0.991 | locus YCL011C, strain gbp2, active compounds read low 1.02 | locus YCL016C, strain dcc1, active compounds read low 1.03 | locus YCL029C, strain bik1, active compounds read low 0.969 | locus YCL069W, strain vba3, active compounds read low 1.02 | locus YCR088W, strain abp1, active compounds read low 1.02 | locus YDL005C, strain med2, active compounds read low 0.986 | locus YDL035C, strain GPR1, active compounds read low 0.994 | locus YDL040C, strain nat1, active compounds read low 0.999 | locus YDL074C, strain BRE1, active compounds read low 0.982 | locus YDL101C, strain DUN1, active compounds read low 0.981 | locus YDL134C, strain PPH21, active compounds read low 0.96 | locus YDL185W, strain tfp1, active compounds read low 0.982 | locus YDL192W, strain arf1, active compounds read low 0.984 | locus YDR001C, strain nth1, active compounds read low 1.03 | locus YDR069C, strain doa4, active compounds read low 1 | locus YDR101C, strain arx1, active compounds read low 0.991 | locus YDR137W, strain rgp1, active compounds read low 0.99 | locus YDR150W, strain NUM1, active compounds read low 0.974 | locus YDR159W, strain sac3, active compounds read low 0.997 | locus YDR162C, strain NBP2, active compounds read low 0.994 | locus YDR195W, strain ref2 0.997 | locus YDR297W, strain sur2, active compounds read low 0.996 | locus YDR318W, strain mcm21, active compounds read low 0.981 | locus YDR334W, strain swr1, active compounds read low 1 | locus YDR335W, strain msn5, active compounds read low 1 | locus YDR363W, strain ESC2, active compounds read low 0.994 | locus YDR388W, active compounds read low 0.98 | locus YDR392W, strain spt3, active compounds read low 1.04 | locus YDR502C, strain sam2, active compounds read low 0.986 | locus YEL003W, strain gim4, active compounds read low 1.02 | locus YEL037C, strain rad23, active compounds read low 1 | locus YEL061C, strain CIN8 (second series), active compounds read low 1.03 | locus YEL061C, strain CIN8, active compounds read low 0.989 | locus YER002W, strain NOP16, active compounds read low 1.01 | locus YER015W, strain faa2, active compounds read low 1 | locus YER016W, strain bim1, active compounds read low 1.02 | locus YER110C, active compounds read low 0.971 | locus YER111C, strain swi4, active compounds read low 1.01 | locus YER155C, strain BEM2 (second series), active compounds read low 1.07 | locus YER155C, strain BEM2, active compounds read low 1 | locus YER167W, strain BCK2, active compounds read low 1.02 | locus YFR010W, strain ubp6, active compounds read low 1.01 | locus YGL078C, strain dbp3, active compounds read low 0.983 | locus YGL086W, strain mad1, active compounds read low 1 | locus YGL167C, strain pmr1, active compounds read low 1.02 | locus YGL173C, strain kem1, active compounds read low 1.02 | locus YGL227W, strain vid30, active compounds read low 1.02 | locus YGL240W, strain doc1, active compounds read low 1.01 | locus YGL248W, strain PDE1, active compounds read low 0.992 | locus YGL253W, strain hxk2, active compounds read low 1.02 | locus YGR078C, strain PAC10, active compounds read low 0.99 and 1.01 | locus YGR135W, strain pre9, active compounds read low 0.988 | locus YGR229C, strain SMI1, active compounds read low 1 and 0.991 | locus YGR252W, strain gcn5, active compounds read low 0.961 | locus YHR013C, strain ard1, active compounds read low 1.04 | locus YHR027C, strain rpn1, active compounds read low 1 | locus YHR030C, strain SLT2, active compounds read low 0.993 and 0.979 | locus YHR079C, strain IRE1 (second series), active compounds read low 0.988 | locus YHR079C, strain IRE1, active compounds read low 0.982 | locus YHR094C, strain hxt1, active compounds read low 0.995 | locus YHR129C, strain ARP1, active compounds read low 0.96 | locus YHR142W, strain chs7, active compounds read low 1.05 | locus YHR200W, strain rpn10, active compounds read low 0.991 | locus YIL066C, strain RNR3, active compounds read low 0.976 | locus YIL073C, strain SPO22, active compounds read low 0.952 | locus YIL125W, strain kgd1, active compounds read low 0.999 | locus YIR030C, strain dcg1, active compounds read low 0.986 | locus YJL092W, strain hpr5, active compounds read low 1.03 | locus YJL095W, strain BCK1 (second series), active compounds read low 1.01 | locus YJL095W, strain BCK1, active compounds read low 1.03 and 0.992 | locus YJL115W, strain asf1, active compounds read low 1.01 | locus YJL129C, strain trk1, active compounds read low 1.01 | locus YJL134W, strain LCB3, active compounds read low 0.991 | locus YJL154C, strain vps35, active compounds read low 1.03 | locus YJL164C, strain tpk1, active compounds read low 1.03 | locus YJL166W, strain qcr8, active compounds read low 1.02 | locus YJL168C, strain set2, active compounds read low 0.99 | locus YJL187C, strain SWE1 (second series), active compounds read low 0.976 | locus YJR043C, strain POL32, active compounds read low 0.994 | locus YJR066W, strain TOR1, active compounds read low 0.965 | locus YJR075W, strain HOC1, active compounds read low 0.985 and 0.983
